Test results reported in the supplement of paper PMC10338343.
± gives the standard deviation.

Tests used:
[1] = test system: MILI (PIWIL2) piRISC loaded with L1MC piRNA (26 nt); assay: pre-steady-state target cleavage rate (min^-1); guide: L1MC piRNA 5'p-UAACUAAAUACUAUGCAAGCUGUAGG; higher = faster piRNA-guided slicing of the target
In short: (§1)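 A transcribed, DNA-blocked target RNA library (0.1 nM) and 1 nM active affinity-purified piRISC bearing one synthetic guide were incubated in HEPES–potassium acetate buffer at 33 °C for 0–8 or 0–960 min, either with or without 500 nM GTSF1 partner protein. Uncleaved targets were sequenced, normalised to depth and to weakly complementary targets, and pooled over three trials, with k3 capped at 0.0001 min^-1. The pre-steady-state cleavage rate was derived with a burst-and-steady-state fit.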

[2] = test system: EfPiwi piRISC loaded with L1MC piRNA (26 nt); assay: pre-steady-state target cleavage rate (min^-1); auxiliary factor: 500 nM Ephydatia muelleri Gtsf1; guide: L1MC piRNA 5'p-UAACUAAAUACUAUGCAAGCUGUAGG; MIWI and MILI are mouse PIWI proteins and EfPiwi is from a freshwater sponge; tags in brackets are library labels; higher = faster piRNA-guided slicing of the target
In short: as §1

[3] = auxiliary factor: 500 nM mouse GTSF1
[4] = auxiliary factor: none (no GTSF1)

| Sequence | pre-steady-state target cleavage rate [1, 3] | pre-steady-state target cleavage rate [1, 4] | pre-steady-state target cleavage rate [2] |
| --- | --- | --- | --- |
| UCCUGGAUGAGCUUGCAUACUAUUUAGUUA | 0.0499 ± 0.0093 | 0.00321 ± 0.0018 | 0.00682 ± 0.0019 |
| UCCUGCUACAGCUUGCAUAGUAGUUAGUUA | 0.127 ± 0.03 | 0.00253 ± 0.0025 | 0.00461 ± 0.0015 |
| UCCUGGUAGAGCUUGCAUAGUAUUUAGUUA | 0.245 ± 0.015 | 0.00842 ± 0.0022 | 0.0138 ± 0.0044 |
| UCCUGGAUCAGGUUGCAUAGUAUUAAGUUA | 0.144 ± 0.017 | 0.00601 ± 0.0021 | 0.00407 ± 0.0025 |
| UCCUGCUACAGCCUGCAUAGUAUUUAGUUA | 0.279 ± 0.025 | 0.00704 ± 0.0031 | 0.01 ± 0.0029 |
| UCCUGGUACAGCUUGCAUAGUAUUUAGUAUA | 0.224 ± 0.031 | 0.00565 ± 0.0029 | 0.00633 ± 0.0024 |
| UCCUGGUAGUCCUUGCAUAGUAUUUAGUUA | 0.126 ± 0.018 | 0.00932 ± 0.003 | 0.00556 ± 0.0026 |
| UCCUGGAUCAGCUUGCAUAGUAUUUAGUUU [g2:g22:cont:t1U] | 0.357 ± 0.019 | 0.0189 ± 0.0043 | 0.121 ± 0.025 |
| UCCUGGUACAGCUUGCAUUGUAUUUAGUUA | 0.171 ± 0.017 | 0.0101 ± 0.0041 | 0.00513 ± 0.002 |
| UCCUGGAUGUGGCUUGCAUAGUAUUUAGUUA | 0.163 ± 0.017 | 0.0089 ± 0.0042 | 0.0125 ± 0.0049 |
| UCCUGCUAGCAGCUUGCAUAGUAUUUAGUUA | 0.259 ± 0.014 | 0.00955 ± 0.0024 | 0.0598 ± 0.016 |
| UCCUGGAACAGCUUGCUUAGUAUUUAGUUA | 0.264 ± 0.01 | 0.00723 ± 0.0021 | 0.0181 ± 0.005 |
| UCCUGGAUCAGCUUGCAUAGUAUUUAGGUUA | 0.271 ± 0.027 | 0.00531 ± 0.0025 | 0.00516 ± 0.0024 |
| UCCUCCUACAGUCUUGCAUAGUAUUUAGUUA | 0.252 ± 0.018 | 0.00736 ± 0.0023 | 0.0171 ± 0.006 |
| UCCUGGAUCAGCGUGCAUAGUAUUUAGUUA | 0.225 ± 0.015 | 0.00697 ± 0.0035 | 0.0619 ± 0.012 |
| UCCUGCUUCAGCUUGCAUAGUAUUUACUUA | 0.116 ± 0.021 | 0.00294 ± 0.0023 | 0.00411 ± 0.0037 |
| UCCUCCUACAGCUUGCAUAGUAUAUAGUUA | 0.242 ± 0.026 | 0.00534 ± 0.0019 | 0.00814 ± 0.0038 |
